KB-3-1 tox: kills parental KB-3-1 adenocarcinoma cells; 400,000 compounds, 1.4% hits; KB-3-1 viability, CellTiter-Glo ATP luminescence, 72 h; Potency, µM (highest dose often 46.1 µM), actives largely listed as cytotoxic; AID 1347075; note: nearly all actives have a fitted effect of over 60% in size
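Viability of parental KB-3-1 cells, measured by CellTiter-Glo luminescence, followed a 72 h incubation at 37 °C with pinned compounds in phenol-red-free DMEM containing 10% FBS.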
ELG1 DNA repair: inhibitors of ELG1-dependent DNA repair in HEK293T cells | HEK293T ELG1-luciferase reporter, luminescence, 16 h; DNA damage induced by 5-fluorouridine | Potency, µM (titrated, usually from 46.1 µM), hits mostly inhibitors | 330,000 compounds, 2.3% hits | AID 504467; note: nearly all actives have a fitted effect of over 55% in size
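HEK293T cells expressing luciferase-tagged ELG1 (2,000/well) received 5-Fluorouridine plus compound or DMSO for 16 hr at 37 °C. Luciferase was read by ONE-Glo luminescence after 30 min at room temperature.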
MCF10A rereplic: induces DNA re-replication in MCF 10a normal breast cells; 350,000 compounds, 2.9% hits; MCF 10A DNA re-replication, Hoechst nuclear intensity, 48 h; Potency, µM (titrated, usually from 46.1 µM), hits mostly activators; note: nearly all actives have a fitted effect of over 50% in size
SW480 rereplic: DNA re-replication induction in SW480 cells; SW480 DNA re-replication, Hoechst DNA content imaging, 48 h; Potency, µM (series often up to 46.1 µM), most hits filed as activators; 340,000 compounds, 1.8% hits; note: nearly all actives have a fitted effect of over 55% in size
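Image-based DNA-content assay: after two days of treatment, nuclei were labelled with the DNA dye Hoechst and imaged, and hits were compounds raising the count of nuclei showing high fluorescence intensity.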
KB-V1 cytotox: KB-V1 MDR subline cytotoxicity. KB-V1 MDR cells viability, CellTiter-Glo, 72 h. Potency, µM (doses to about 46.1 µM), usual class: cytotoxic. 400,000 compounds, 3.4% hits; note: nearly all actives have a fitted effect of over 60% in size
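KB-V1 cells (P-gp-expressing MDR subline of KB-3-1) in phenol-red-free DMEM with 10% FBS were exposed to library compounds over a concentration series for 72 h at 37 degrees C. Viability read by CellTiter-Glo luminescence; concentration-effect curves fitted after normalization.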
Hits are given with their value; 0 = inactive; ? = inconclusive; - = not tested or not shown; ! = a repeat was not active. In the library only some 8.1% were active in any assay of this set; here they are far more common. Calls come from the whole dose curve; as a rule, active = well fitted curve in the direction sought with a large enough effect; inconclusive = small, poorly fitted or top-dose-only effect, or another doubt; inactive = no such curve, though single readings can be large; an effect the other way counts as inactive or inconclusive.

SMILES | KB-3-1 tox | ELG1 DNA repair | MCF10A rereplic | SW480 rereplic | KB-V1 cytotox
CN(C)CCC(=O)c1cccc(Br)c1 | 0 | 0 | 18µM | ? | 0
CCCC1=C(C(=O)OCC)C(c2cccs2)C(C#N)=C(N)O1 (stereo not given) | 0 | 0 | 0 | 0 | 0
Cc1sc2nc(C3CC3)nc(N3CCN(C(=O)c4ccc(F)cc4)CC3)c2c1C | 0 | ? | ? | ? | 0
COc1ccc(C(=O)Cn2c(C)nc([N+](=O)[O-])c2Br)cc1 | ? | ? | ? | 0 | 0
COc1ccc(-c2sc3ccc(OC)cc3c2-c2ccc(O)cc2)cc1 | 0 | 23.1µM | ? | 0 | 0
Cc1nc([N+](=O)[O-])c(Br)n1CC(=O)c1ccc(Cl)cc1 | 18µM | 0 | 15µM | ? | ?
NC1=NC(=O)/C(=C/c2cccs2)S1 | 0 | 0 | 0 | 0 | 0
C=CCCC(=O)N1C[C@H]2CON(C)[C@H]2C[C@H]1c1ccc(Br)cc1 | 0 | - | - | - | ?
COc1cccc(CNC(=O)c2cccc(S(=O)(=O)N3CCN(c4ccc(F)cc4)CC3)c2)c1 | 0 | ? | 0 | 0 | ?
Oc1ccccc1C1C=C(c2ccc3c(c2)OCO3)NC(c2ccc(Br)cc2)N1 (stereo not given) | 0 | - | - | - | 0
O=C(Nc1ccc(S(=O)(=O)Nc2cnc3ccccc3n2)cc1)c1ccc(F)cc1 | 0 | - | 0 | 7.31µM | 0
CCCN(CC(=O)Nc1cc(Cl)ccc1Cl)C(=O)c1ccc(N2CCCC2=O)cc1 | ? | 0 | 0 | 0 | 7.3µM
O=C(CSc1nc2[nH]ncc2c(=O)n1-c1ccccc1)NCCc1ccccc1 | 0 | 0 | 0 | 0 | 0
N#Cc1c(NC(=O)CSc2ccccn2)oc(-c2ccccc2)c1-c1ccccc1 | 0 | 0 | 20.6µM | 0 | 0
COc1cccc(C(=O)Nc2cccc(-c3ccc(N4CCOCC4)nn3)c2)c1OC | ? | 0 | ? | 0 | ?
NC1=NC2(CCCCC2)N=C(Nc2ccc(Br)cc2)N1 | 23.1µM | ? | 0 | 0 | 0
NS(=O)(=O)c1cccc(NC(=O)CSc2nnnn2-c2ccccc2)c1 | 0 | 0 | ? | 0 | ?
Cn1nc(C(C)(C)C)cc1N1C(=O)CCC1(C)C(=O)Nc1ccc2c(c1)OCCO2 (stereo not given) | 0 | - | - | - | 0
O=C(O)c1cc(N/N=C/c2cccc3ccccc23)ccc1Cl | 0 | ? | 23µM | 0 | 0
COc1ccccc1C1=CC(=O)C[C@H](c2ccc3c(c2)OCO3)C1 | ? | 0 | ? | ? | 0
COc1ccccc1Nc1nc(N)nc(CN2CCN(c3ccccc3F)CC2)n1 | 0 | 0 | ? | 0 | 0
Cc1ccc(S(=O)(=O)C[C@@H]2OC3CCCCC3N2S(=O)(=O)c2ccc(C)cc2)cc1 (stereo not given in full) | 0 | - | - | - | ?
CC(C)(C)n1ncc2c(=O)n(CC(=O)OCc3ccccc3)cnc21 | 0 | ? | 0 | 0 | 0
O=C(Nc1nnc(-c2ccc(Br)cc2)o1)c1cccc(N2C(=O)CCC2=O)c1 | 0 | 0 | 0 | 0 | 0
CC1CCN(S(=O)(=O)c2ccc(C(=O)Nc3nnc(-c4ccncc4)o3)cc2)CC1 | ? | ? | ? | 16.4µM | ?
SMILES | KB-3-1 tox | ELG1 DNA repair | MCF10A rereplic | SW480 rereplic | KB-V1 cytotox
CC(=O)N1CCc2cc(S(=O)(=O)NCCCN3CCC(C)CC3)ccc21 | 0 | 0 | 0 | 0 | 0
CC(Oc1ccc(Cl)cc1)C(=O)Nc1sccc1C(N)=O (stereo not given) | 0 | ? | 0 | 0 | 9.2µM
COc1cc(-c2noc(C)c2C#Cc2nccn2C)cc(OC)c1OC | 9.2µM! | ? | 16.4µM | ? | 4.61µM!
COC(=O)c1ccc(Cn2c(C)c(C(=O)NCc3ccc([N+](=O)[O-])cc3)sc2=O)o1 | 0 | - | - | - | ?
c1ccc2sc(Nc3nc4cc5c(cc4s3)OCO5)nc2c1 | 0 | ? | 18.4µM | ? | 0
Brc1cc2c(cc1/C=N/Nc1nc3ccccc3s1)OCO2 | 0 | ? | 12.6µM | ? | ?
COc1cccc(C(=O)N2CCCC(c3nc(-c4cccs4)no3)C2)c1 (stereo not given) | 0 | 0 | 0 | 0 | 4.1µM
CC(=O)Nc1ccc2c(c1)nc(CCNC(=O)c1ccccc1)n2C | 0 | 0 | 0 | 0 | 0
O=c1c2c([nH]c3ccc(Br)cc13)CCCC2 | 0 | 0 | 0 | 0 | 0
CCOCCCn1c(=N)c(C(=O)NCCN2CCOCC2)cc2c(=O)n3cccc(C)c3nc21 | 0 | 0 | 2.9µM | 0 | 0
COc1ccc(CN2CCCC(N3CCN(c4cccc(Cl)c4)CC3)C2)cc1OC (stereo not given) | 0 | 0 | 0 | 0 | 0
Cc1ccc2nc(NC(=O)C3CCN(S(=O)(=O)c4cccc5nsnc45)CC3)sc2c1 | 0 | 16.4µM | 0 | 0 | ?
COc1ccccc1NC(=O)Nc1nnc(C(C)c2ccccc2)s1 (stereo not given) | 0 | 0 | 23µM | ? | 0
O=C(COc1ccc(Br)cc1)N(Cc1ccccc1)c1ccccn1 | 0 | 0 | 0 | 0 | 18µM
CC(C)OC(=O)c1sc2nc(-c3ccccc3)ccc2c1N | 0 | ? | ? | 5.8µM | 0
N#Cc1c[nH]n2c(NC3CCCCC3)c(-c3ccccc3F)nc12 | 0 | - | - | - | 0
Cc1ccc(C(C)NC(=O)CSc2ccc(S(=O)(=O)N3CCOCC3)cn2)cc1C (stereo not given) | 0 | 0 | 0 | 0 | 18µM
CCN1/C(=C/c2ccc3cc(C)ccc3[n+]2CC)Sc2ccc3sccc3c21 | 2.59µM | - | 0 | 0 | 0
COc1cc(C(=O)Nc2ccc(Oc3ncnc4sc(-c5ccccc5)cc34)cc2)cc(OC)c1OC | 0 | ? | 0 | 0 | ?
CCOC(=O)c1ccccc1NC(=O)Cn1c(=O)n(-c2cccc(C)c2)c(=O)c2c1c1cc(C)ccc1n2C | 0 | - | - | - | 0
Cc1ccc(S(=O)(=O)N2CCN(C(=O)CCC(=O)Nc3ccc(Br)c(C)c3)CC2)cc1 | 0 | - | 0 | 0 | 13µM
COc1ccc(NC(=O)/C(C#N)=C\C=C\c2ccco2)cc1 | 7.3µM | ? | 12µM | - | 10µM
COc1ccc(/C(C)=N/OCC(=O)N=Nc2c(O)[nH]c3ccc(Br)cc23)cc1 | 0 | ? | 0 | 0 | 0
O=C(OCC(O)C(O)C(O)C(SCc1ccccc1)SCc1ccccc1)c1ccccc1 (stereo not given) | 0 | - | ? | ? | 0
O=C(c1ccco1)N1CCCC(c2nc3c(nnn3Cc3ccc(Cl)cc3Cl)c(=O)[nH]2)C1 (stereo not given) | 0 | 0 | 0 | 0 | ?
SMILES | KB-3-1 tox | ELG1 DNA repair | MCF10A rereplic | SW480 rereplic | KB-V1 cytotox
COc1ccc(-c2cc(C(F)F)n3ncc(C(=O)N4CCSCC4)c3n2)cc1 | 0 | 16µM | ? | 5.2µM | 0
Cc1c(C#N)c(NC(=O)CCl)n(Cc2cccs2)c1C | ? | ? | ? | 5.8µM | ?
COc1ccccc1-c1cnc(C(O)c2cc(C)c(OC)c(C)c2)[nH]1 (stereo not given) | 0 | - | - | - | ?
CCOC(=O)C1=C(C2=CCCCC2)c2ccc(OC)cc2N(S(=O)(=O)C(F)(F)F)C1C(=O)OCC (stereo not given) | 0 | 0 | 16µM | 10µM | 0
CC1(C(=O)Nc2ccc(F)c(Cl)c2)Cc2c(-c3ccc(C(N)=O)cc3)ccnc2O1 (stereo not given) | 0 | - | - | - | ?
CCC(C(=O)NCc1ccco1)N(C(=O)CNS(=O)(=O)c1ccccc1)c1ccc(OC)cc1 (stereo not given) | 0 | ? | ? | 0 | 23µM
COc1cc(CCN2C(=O)c3cccc4cccc(c34)C2=O)c(S(=O)(=O)NCCO)cc1OC | ? | 4.6µM | ? | 0 | 0
O=C1N[C@@H](c2ccccc2)COC(=O)[C@@H](Cc2ccc(F)cc2)C/C=C\C[C@H]1CC(=O)N(CCO)Cc1ccccc1 | 21µM | ? | ? | ? | ?
Cc1ccc(-c2csc3nc[nH]c(=S)c23)cc1C | ? | 0 | ? | ? | 13µM
